Source: ChEMBL document CHEMBL3988442, “University of Dundee, Small-Polar-MMV Screening Library” (2021)

Assays:
[1] = biological target: T1, Aspartate--tRNA(Asp/Asn) ligase (Mycobacterium tuberculosis (strain ATCC 25618 / H37Rv)) (UniProt P9WFW3); assay: Assay for Asp RNA synthetase-1 from Mycobacterium tuberculosis; format: functional; set-up: scale not given: direction of the effect not stated beside the values; settings: 30 µM; also: in the data most compounds retested in dose-response had high values
T1 sequence (whole entry): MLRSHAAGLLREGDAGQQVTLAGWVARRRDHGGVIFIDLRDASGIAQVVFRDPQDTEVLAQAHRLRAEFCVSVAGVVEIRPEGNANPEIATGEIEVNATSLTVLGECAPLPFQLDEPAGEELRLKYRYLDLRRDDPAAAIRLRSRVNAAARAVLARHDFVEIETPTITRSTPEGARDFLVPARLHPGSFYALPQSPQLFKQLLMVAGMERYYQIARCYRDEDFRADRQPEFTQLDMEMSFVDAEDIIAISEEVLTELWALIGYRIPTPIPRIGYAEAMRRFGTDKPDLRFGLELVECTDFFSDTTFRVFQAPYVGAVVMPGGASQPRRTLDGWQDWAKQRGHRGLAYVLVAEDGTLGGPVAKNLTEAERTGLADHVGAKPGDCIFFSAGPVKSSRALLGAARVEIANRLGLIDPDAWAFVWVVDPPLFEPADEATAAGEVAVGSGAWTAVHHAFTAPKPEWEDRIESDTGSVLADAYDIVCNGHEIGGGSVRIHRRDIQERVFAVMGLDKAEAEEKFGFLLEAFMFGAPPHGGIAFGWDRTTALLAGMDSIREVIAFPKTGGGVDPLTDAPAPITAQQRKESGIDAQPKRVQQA

[2] = biological target: Shiga toxin 2 (Escherichia coli O157:H7) (UniProt P09385+P09386); assay: E. coli 0.157:H7 Shiga Toxin SOP - stx2 screening assay; format: functional; set-up: scale not given: direction of the effect not stated beside the values; settings: 30 µM

Row | Structure (SMILES) | Percent Effect [1] | Percent Effect [2]
1 | Cc1noc(C2CCCCN2C(=O)NC2CCCC2)n1 (configuration not stated) | 5.06% | -14.7%
2 | CN(Cc1ccco1)C[C@H]1OC[C@@H]2CCN(Cc3nccs3)C[C@@H]21 | 4.31% | -45.7%
3 | O=C1NCCCCC1Sc1nnc(C2CC2)n1C1CC1 (configuration not stated) | -6.09% | 3.62%
4 | Cc1cnc2c(S(=O)(=O)NCC3CCS(=O)(=O)C3)cccc2c1 (configuration not stated) | 3.04% | -5.77%
5 | CC(OCC(F)(F)F)C(=O)NCc1ccc(-n2cncn2)nc1 (configuration not stated) | -3.63% | -8.85%
6 | CC(C)c1cc(NCC(O)CO)n2nccc2n1 (configuration not stated) | -1.68% | -0.898%
7 | CN1CCOC(CNCc2cccc(OCC(F)(F)F)c2)C1 (configuration not stated) | -2.34% | 2.68%
8 | Cc1ccc(CN(Cc2c[nH]cn2)C2CC(C)(C)NC(C)(C)C2)o1 | -1.68% | 7.12%
9 | Cc1csc(N2CCN(C(=O)Cc3ccc(C)s3)CC2)n1 | -4.4% | 12.2%
10 | C[C@@H]1CN(C(=O)NC2CC2)C[C@]12CCN(c1ccsc1)C2=O | 2.34% | -3.08%
11 | FC(F)(F)Cn1ccnc1CN1CCCC1c1noc(C2CC2)n1 (configuration not stated) | 11.5% | -34%
12 | Cc1ccc(C)c(NC(=O)Nc2c[nH]c(=O)[nH]c2=O)c1 | -1.44% | 2.86%
13 | Cn1cc(CN2C[C@@H]3COC[C@@H](C(=O)N4CCCCO4)[C@@H]3C2)cn1 | -1.16% | -15.2%
14 | CCc1nnc2n1CCN(C(=O)c1ccc(C(F)(F)F)nc1C)C2 | 1.43% | -8.18%
15 | CN1CCCC[C@@H]2[C@H]1[C@@H](c1ccccc1)CCN2C(=O)c1ccccc1 | -4.21% | -4.17%
16 | CCn1cc2c(n1)CN(Cc1ccncc1)CC2COCC1CC1 (configuration not stated) | 1.43% | -18.6%
